# HepG2 tox – counter-screen for TGF-b inhibitors: cytotoxicity in HepG2 cells. HepG2 CAGA-GFP viability, ATP luminescence, 18 h. Potency, µM (top dose mostly 46.1 µM), for inactives: top-dose activity change, negative = cytotoxicity, hits mostly cytotoxic. 410,000 compounds, 0.76% hits; note: potency is the fitted concentration of half-maximal effect
#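 CellTiter-Glo luminescence gave cytotoxicity after 18 hours at 37 degrees C. The cells were HepG2 CAGA-GFP in 1% FBS DMEM, stimulated with 500 pg/mL TGF-beta after compound addition. %Activity was normalised to no-cell wells (complete cell-killing) and DMSO (no toxicity), and curves were fitted and classified.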
# DT40 TDP1 no CPT – qHTS for Inhibitors of human tyrosyl-DNA phosphodiesterase 1 (TDP1): qHTS in cells in absence of CPT | DT40 Tdp1-/- hTDP1 cells, no CPT, ATP luminescence, 48 h | Potency, µM (doses to about 46.2 µM), for inactives: top-dose activity change, negative = growth inhibition, hits mostly inhibitors | 420,000 compounds, 15% hits | AID 686978, 2013; note: potency is the fitted concentration of half-maximal effect; % is set by controls: 0 for no effect and ±100 for the full control effect; nearly all actives have a fitted effect of over 55% in size
#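 Readout: luminescence from CellTiter-Glo after 30 min in the dark at RT. Cells: DT40 Tdp1-/- with stable hTDP1, 400/well. Exposure: compounds alone, ≥48 hr, 37 °C.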
# TDP1 block – blocks human tyrosyl-DNA phosphodiesterase 1. Q9NUW8. recombinant TDP1, AlphaScreen DNA substrate cleavage. Potency, µM (top dose mostly 130 µM), for inactives: top-dose activity change, negative = inhibition, actives largely listed as inhibitors. 350,000 compounds, 0.28% hits; note: potency is the fitted concentration of half-maximal effect; % is set by controls: 0 for no effect and ±100 for the full control effect; nearly all actives have a fitted effect of over 40% in size
# Target sequence (Q9NUW8 whole entry, looked up): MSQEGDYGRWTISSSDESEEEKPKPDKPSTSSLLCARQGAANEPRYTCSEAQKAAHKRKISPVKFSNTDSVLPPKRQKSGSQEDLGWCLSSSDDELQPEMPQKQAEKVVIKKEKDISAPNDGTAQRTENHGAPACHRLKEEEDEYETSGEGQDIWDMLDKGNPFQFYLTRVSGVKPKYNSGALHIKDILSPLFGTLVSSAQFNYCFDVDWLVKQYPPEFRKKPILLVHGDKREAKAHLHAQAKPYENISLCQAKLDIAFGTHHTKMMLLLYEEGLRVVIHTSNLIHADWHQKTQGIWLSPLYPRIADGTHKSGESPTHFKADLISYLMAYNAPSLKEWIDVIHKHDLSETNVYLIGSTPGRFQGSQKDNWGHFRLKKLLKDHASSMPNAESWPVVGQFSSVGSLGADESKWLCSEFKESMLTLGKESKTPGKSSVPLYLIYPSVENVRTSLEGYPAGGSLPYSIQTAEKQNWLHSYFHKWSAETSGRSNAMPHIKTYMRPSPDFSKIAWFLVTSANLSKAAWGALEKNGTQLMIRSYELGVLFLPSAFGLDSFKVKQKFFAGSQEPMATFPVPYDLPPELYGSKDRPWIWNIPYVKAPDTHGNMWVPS
#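 Compounds were preincubated with Tdp1 (1 nM final) for 15 min at room temperature before substrate (15 nM final) started a 5 min reaction; beads (10 ug/ml final) were then added for 10 min before AlphaScreen detection.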
# DT40 TDP1 CPT – growth inhibition of DT40 Tdp1-/-;hTDP1 cells with camptothecin (screen for TDP1 inhibitors) | chicken DT40 Tdp1-/-;hTDP1 cells + 20 nM CPT, ATP luminescence, 48 h | Potency, µM (series often up to 46.2 µM), inactives show at the top dose activity change, negative = growth inhibition, most hits filed as inhibitors | 420,000 compounds, 12% hits; note: potency is the fitted concentration of half-maximal effect; % is set by controls: 0 for no effect and ±100 for the full control effect; nearly all actives have a fitted effect of over 55% in size
#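 Cell growth measured by CellTiter-Glo luminescence after a minimum 48 h, 37 C compound exposure with 20 nM CPT in Tdp1-knockout DT40 cells stably expressing hTDP1, seeded 400/well; qHTS titration format.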
# IL1B secr inh – inflammasome signaling inhibition, IL-1 beta readout; THP-1 LPS/ATP IL-1B secretion, AlphaLISA, 16 h; active compounds read low; activity change, % at 57.5 µM; 360,000 compounds, 4.7% hits; AID 743279; in the data active = activity change below about -50%; inconclusive = mostly about -30% to -49%; note: % is set by controls: 0 for no effect and ±100 for the full control effect
#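 Secreted IL-1B measured by AlphaLISA bead assay after 16 h compound exposure of THP-1 cells; compounds (final up to 57.5 uM) added 1 h before LPS (250 ng/mL) and ATP (1.25 mM) stimulation; lower signal means less secretion.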
# TGFb inhibitor – TGF-b pathway inhibition; HepG2 CAGA-GFP TGF-b/SMAD3 reporter, GFP fluorescence, 18 h; TGF-beta stimulated, 500 pg/mL final; Potency, µM (series often up to 46.1 µM), for the others: at the top dose activity, negative = inhibition, most hits filed as inhibitors; 410,000 compounds, 1.2% hits; AID 588855; note: potency is the fitted concentration of half-maximal effect; % is set by controls: 0 for no effect and ±100 for the full control effect; nearly all actives have a fitted effect of over 65% in size
#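 Smad-responsive CAGA-GFP expression was quantified in HEPG2 cells exposed to compounds and 500 pg/mL final TGF-beta for 18 h at 37 degrees C; unstimulated wells defined full inhibition.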
# * marks the source's active call; other numbers are inactive results; ? = inconclusive; . = not tested or not shown; [ ] = another dose, or the depositor's remark. Hits are enriched below; roughly 18% of the tested compounds scored in any of these assays. Unless noted, calls come from the whole dose curve; as a rule, active = well fitted curve in the direction sought with a large enough effect; inconclusive = small, poorly fitted or top-dose-only effect, or another doubt; inactive = no such curve, though single readings can be large; an effect the other way counts as inactive or inconclusive.
SMILES,HepG2 tox,DT40 TDP1 no CPT,TDP1 block,DT40 TDP1 CPT,IL1B secr inh,TGFb inhibitor
Cc1cnc2ccccc2c1/C=C/c1ccc(N)cc1,-27.6%,?,.,?,.,-18.3%
COc1ccc(NC(=O)c2cccc(F)c2)cc1Cl,-4.1%,-10.4%,0.0%,-5.4%,-22.9,-15.9%
CCC(Sc1nc2n[nH]c(C)c2c(=N)n1-c1cc(Cl)ccc1C)C(=O)N1CCOCC1 (centres undefined),4.8%,11.6µM*,-0.2%,?,-13.5,3.7%
O=S1(=O)CCO[C@H]2Cc3ccccc3[C@H]2N1Cc1ccc(F)cc1,-1.5%,?,.,-5.9%,5.5,?
CC1N(C)c2cc(NC(=O)c3cccs3)c(P(=O)(Nc3ccc([N+](=O)[O-])cc3)N3CCOCC3)cc2C1(C)C (centres undefined),-15.8%,18.4µM*,10.4%,?,-57.9*,-19.2%
CSc1ccc(CCNC(=O)CCc2nnc3ccc(N4CCOCC4)nn23)cc1,-16.0%,-14.3%,.,-18.8%,-0.8,-2.2%
Cc1nn(C2CCS(=O)(=O)C2)c(C)c1CN(C)C(=O)c1ccc(S(=O)(=O)N(C)C)cc1 (centres undefined),-6.5%,2.2%,-0.6%,8.8%,22.1,3.0%
N#Cc1ccc(-c2cccs2)nc1SCc1cccnc1,-18.9%,0.411µM*,0.0%,0.517µM*,92.8,-10.4%
O=C(C[C@H]1C/C=C\CC[C@H](Cc2ccc(F)cc2)C(=O)O[C@H](c2ccccc2)CNC1=O)N[C@H](CO)Cc1ccccc1,-26.6%,13µM*,-2.5%,13µM*,0.0,?
COCC1CCN(Cc2nc(-c3ccc4c(c3)OCO4)no2)C1 (centres undefined),-1.3%,-12.2%,0.0%,3.2%,7.9,9.6%
Cc1ccc(CNC(=O)C(Cc2ccccc2)NS(=O)(=O)c2cccs2)cc1 (centres undefined),-20.1%,-20.5%,2.6%,?,0.7,-10.9%
COc1cccc(CNC(=O)CCn2c(=O)c3cccn3c3cccnc32)c1OC,-1.0%,-24.4%,2.6%,-13.4%,.,-27.3%
CC(=O)c1c(C(C)=O)c(C)n(Cc2ccc(Cl)cc2)c1C,-2.5%,18.4µM*,7.5%,16.4µM*,-10.2,0.2%
COc1ccc(N=Cc2c(C)[nH][nH]c2=O)cc1,-13.3%,5.6%,9.6%,5.1%,-4.3,-16.0%
COc1ccc(NC(=O)c2cnc(SCC(=O)Nc3nc4ccc(C)cc4s3)n(C)c2=O)cc1,7.5%,9.1%,5.2%,-8.9%,.,-0.7%
COc1ccccc1/C=C/C1C(C(=O)OCC(C)C)=C(C)N=C2SCCC(=O)N21 (centres undefined),8.7%,3.9%,2.6%,1.9%,-68.7*,-8.4%
O=C(Nc1ccc(Cl)cc1)c1cnn2c1NC(c1ccccc1)=CC2c1ccccc1 (centres undefined),-31.0%,?,2.6%,?,.,?
Cc1cc(C)n2c(NC3CCCCC3)c(-c3ccccn3)nc2n1,.,23.1µM*,.,?,43.0,.
CN(C(=O)CSc1n[nH]c(-c2cccs2)n1)C1CCS(=O)(=O)C1 (centres undefined),11.2µM*,-2.2%,-0.3%[0.505 µM],-7.6%,12.0,7.0%
Cc1ccc(NC(=O)CCSc2nnc3ccccn23)cc1,-1.0%,?,0.0%,8.3%,-5.4,21.4%
CCc1cccc(CC)c1NC(=S)NCc1ccc2c(c1)OCO2,-16.6%,18.4µM*,3.2%,23.1µM*,-10.4,6.9%

# Screening data (PubChem)
